# Activity calls are given as the source filed them. The calls were made as follows: active = hit-call score of the fitted dose curve at least 0.9, where 1 is the maximum; inactive = score below 0.9.
# Read-out: Pro-epidermal growth factor (Homo sapiens) (UniProt P01133)
# Test: LTEA_HepaRG_EGF: Life Technologies and Expression Analysis (LTEA) Assay for Epidermal growth factor (EGF) using HepaRG (AID 2283489)
# Conditions: mRNA level, 48 h; actives raise or lower the signal
# Experimental: LTEA_HepaRG is a cell based, multiplexed-readout assay that uses HepaRG, a human liver cell line, with measurements taken at 48 hours after chemical dosing on a 96-well plate.LTEA_HepaRG_EGF is one of 102 assay component(s) measured in the LTEA HepaRG cell culture assay. It is a marker of Cell proliferation, survival, death.Data from the assay component LTEA_HepaRG_EGF was analyzed into 1 endpoint. This assay endpoint, LTEA_HepaRG_EGF, was analyzed with bidirectional fitting relative to DMSO as the negative control and baseline of activity. Using a type of inducible reporter, measures of mRNA induction for gain or loss-of-signal activity can be used to understand regulation of transcription factor activity. To generalize the intended target to other relatable targets, this assay endpoint is annotated to the growth factor intended target family, where the subfamily is EGF-like domain.
# A total of 1060 chemcials from the ToxCast library were tested in eight-point concentration-response experiments. Cell culture and cytotoxicity assays were conducted at Thermo Fisher Scientific's Custom Services facility (Madison, WI). A single lot of human HepaRG cells (Thermo Fisher Scientific, Frederick, MD) was used for the cell culture experiments. 96-well format collagen type I coated plates of human HepaRG cells were prepared using established methods. Briefly, cryopreserved HepaRG cells were thawed, plated at a density of approximately 100,000 cells/well in HepaRG Thaw, Plate, and General Purpose media (HPRG770, Thermo Fisher Scientific), and incubated for 48 hours. 0.5% DMSO was selected as vehicle control to balance the requisite need of DMSO in HepaRG cultures to maintain differentiation (for example, baseline metabolism, proportions of hepatocytes vs. cholangiocytes), while enabling further hepatic receptor pathway activation (for example, PXR and CAR) in response to chemical exposure. 48 hours after plating, the culture medium was replaced with HepaRG Serum-Free Incudtion Media. Cells were exposed to each test chemical in duplicate and maintained in CO2 incubators for another 48 hours. Chemical plates were thawed to room temperature and 200x concentrations of treatment groups were prepared. 8-point conentration-reponse curves were made with the highest exposure at 100 uM, followed by half-log dilutions, all in 0.5% DMSO. Each test plate contained variouse controls, induction positive controls (1mM phenobarbital), cytotoxicity positive controls ([…] aflatoxin B1), vehicle controls (0.5% DMSO), and total lysis controls (0.5% DMSO). Cell morphology images were taken using an Essen IncuCyte FLR automated microscope, with six 96-well plates imaged in about 24 minutes. Images were captured and exported and JPEG files. Spent culture media was transfered to black-well plates for the LDH assay, and remaining media was sorted at -80 C for later use. Cells were treated with RLT buffer and frozen until shipped for gene expression analysis. Total RNA was isolated from the cell suspension in 75 uL of Buffer RLT (Qiagen, Germantown, MD 20874) by Quintiles/Expression Analysis (Durham, NC) using a custom isolation procedure. Total RNA from each plate well was transferred to a preamplification plate. Fluidigm's 96.96 Dynamic ArrayTM (Fluidigm, Amsterdam, the Netherlands) technology was used for gene expression analyses by quantitative reverse transcription polymerase chain reaction (qRT-PCR, performed by Quintiles/Expression Analysis, Durham, NC)89. Standard TaqManTM Assays (Applied Biosystems/ThermoFisher Scientific, Foster City, CA) were used to assess the expression of 93 genes selected based on their selectivity and sensitivity to important hepatic receptors known to be modulated by environmental chemicals; importance in human hepatocyte functionality; and hepatotoxicity. […]
SMILES,outcome,AC50
Cc1cc(C2CC2)nc(Nc2ccccc2)n1,inactive,–
CCOP(=O)(OCC)Oc1cc(C)nc(C(C)C)n1,inactive,–
COP(=O)(OC)OC(Br)C(Cl)(Cl)Br (stereo not given),inactive,–
COc1ccc(C(=CC(=O)N2CCOCC2)c2ccc(Cl)cc2)cc1OC,inactive,–
CCOP(=O)(SC(C)CC)N1CCSC1=O (stereo not given),inactive,–
CNC(=O)ON=C(C)SC,inactive,–
CCOP(=O)(NC(C)C)Oc1ccc(SC)c(C)c1 (stereo not given),inactive,–
CCOP(=S)(OCC)SCCSCC,inactive,–
CCCCOC(=O)[C@@H](C)Oc1ccc(Oc2ccc(C#N)cc2F)cc1,inactive,–
CSc1nnc(C(C)(C)C)c(=O)n1N,inactive,–
CC(C)[C@H](C(=O)O[C@H](C#N)c1cccc(Oc2ccccc2)c1)c1ccc(Cl)cc1,inactive,–
CCCCSP(=O)(SCCCC)SCCCC,inactive,–
CCC(=O)Nc1ccc(Cl)c(Cl)c1,inactive,–
C[Si](Cn1cncn1)(c1ccc(F)cc1)c1ccc(F)cc1,inactive,–
CCC(CC)Nc1c([N+](=O)[O-])cc(C)c(C)c1[N+](=O)[O-],–,50 µM (active)
C=C(C)[C@H]1Cc2c(ccc3c2O[C@@H]2COc4cc(OC)c(OC)cc4[C@@H]2C3=O)O1,–,50 µM (active)
CSc1nc(NC(C)C)nc(NC(C)C)n1,inactive,–
CCNc1nc(Cl)nc(NC(C)(C)C#N)n1,inactive,–
O=[N+]([O-])c1cc(C(F)(F)F)c(Cl)c([N+](=O)[O-])c1Nc1ncc(C(F)(F)F)cc1Cl,inactive,–
COP(=O)(OC)SCn1c(=O)oc2cc(Cl)cnc21,inactive,–

SMILES,outcome,AC50
N#CSCSC#N,inactive,–
Cc1nn(-c2cc(NS(C)(=O)=O)c(Cl)cc2Cl)c(=O)n1C(F)F,inactive,–
Nc1nc(N)nc(NC2CC2)n1,inactive,–
CCOC(=O)COc1cc(-c2nn(C)c(OC(F)F)c2Cl)c(F)cc1Cl,inactive,–
CCCSP(=O)(OCC)SCCC,inactive,–
CN1COCN(Cc2cnc(Cl)s2)C1=N[N+](=O)[O-],inactive,–
COP(=O)(NC(C)=O)SC (stereo not given),inactive,–
COc1cccc(C(=O)NN(C(=O)c2cc(C)cc(C)c2)C(C)(C)C)c1C,inactive,–
O=C(O)c1cc(Oc2ccc(C(F)(F)F)cc2Cl)ccc1[N+](=O)[O-],inactive,–
CC[C@H](C)[C@H]1O[C@]2(C=C[C@@H]1C)C[C@@H]1C[C@@H](C/C=C(\C)[C@@H](O[C@H]3C[C@H](OC)[C@@H](O[C@H]4C[C@H](OC)[C@@H](NC)[C@H](C)O4)[C@H](C)O3)[C@@H](C)/C=C/C=C3\CO[C@@H]4[C@H](O)C(C)=C[C@@H](C(=O)O1)[C@]34O)O2,–,81.5 µM (active)
CCc1cccc(CC)c1N(COC)C(=O)CCl,inactive,–
CON=C(C(=O)OC)c1ccccc1CON=C(C)c1cccc(C(F)(F)F)c1,inactive,–
O=c1ccc(=O)[nH][nH]1,inactive,–
C#CC(C)(C)NC(=O)c1cc(Cl)cc(Cl)c1,inactive,–
CC1=NNC(=O)N(/N=C/c2cccnc2)C1,inactive,–
CN(C)C(=O)Nc1cccc(C(F)(F)F)c1,inactive,–
Cc1ccn2nc(S(=O)(=O)Nc3c(F)cccc3F)nc2n1,inactive,–
CCOP(=S)(OCC)Oc1ccc2c(C)c(Cl)c(=O)oc2c1,inactive,–
CCc1cnc(C2=NC(C)(C(C)C)C(=O)N2)c(C(=O)O)c1 (stereo not given),inactive,–
CCOP(=S)(OCC)Oc1ccc([N+](=O)[O-])cc1,inactive,–
